High-throughput results deposited in PubChem BioAssay by National Center for Advancing Translational Sciences (NCATS).
Epigenetic reg: derepresses silenced GFP reporter in murine cells. murine LDR cells, GFP reporter derepression, 30 h. hit rate 0.2% among 280,000. AID 1865. Potency, µM (series often up to 53.9 µM), actives largely listed as activators; note: nearly all actives have a fitted effect of over 60% in size
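GFP-positive cell count by laser-scanning cytometry (objects 20–120 um) after 30 h, 37 C compound exposure of murine LDR cells; reporter is CMV-GFP integrated at a silenced locus, inducible by HDAC or DNMT inhibitors.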
Vif-A3F inh: blocks the Vif interaction with APOBEC3F | HeLa A3F-eYFP + Vif (tagged APOBEC3F with the HIV-1 protein that degrades it), YFP fluorescence increase | Potency, µM (top dose mostly 46.1 µM) | hit rate 0.2% among 390,000; note: nearly all actives have a fitted effect of over 65% in size
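Fluorescence increase (Ex 488/Em 500-530) after overnight compound treatment at 37 deg C flags inhibition of Vif-driven A3F-eYFP loss in stable HeLa A3F-eYFP/Vif cells seeded overnight beforehand.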
Vif-A3G inh: Vif-A3G binding inhibition; Q9HC16; HeLa A3G-eYFP + Vif (tagged APOBEC3G with the HIV-1 protein that degrades it), YFP fluorescence, overnight; Potency, µM (doses to about 46.1 µM), actives largely listed as inhibitors; hit rate 0.076% among 410,000; AID 602310; note: nearly all actives have a fitted effect of over 60% in size
Target sequence (Q9HC16 whole entry, looked up): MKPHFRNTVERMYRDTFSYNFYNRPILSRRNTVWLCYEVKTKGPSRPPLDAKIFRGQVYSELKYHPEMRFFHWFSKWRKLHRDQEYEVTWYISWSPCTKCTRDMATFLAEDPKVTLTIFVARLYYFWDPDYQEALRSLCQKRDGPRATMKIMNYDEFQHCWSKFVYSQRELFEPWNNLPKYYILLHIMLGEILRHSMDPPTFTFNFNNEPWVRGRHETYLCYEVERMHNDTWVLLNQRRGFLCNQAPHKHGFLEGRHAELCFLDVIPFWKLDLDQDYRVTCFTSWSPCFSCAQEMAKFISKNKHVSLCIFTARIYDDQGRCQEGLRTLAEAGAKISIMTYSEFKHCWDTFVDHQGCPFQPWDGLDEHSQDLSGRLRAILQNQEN
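HeLa cells stably expressing Vif and C-terminally eYFP-tagged A3G, seeded overnight at 37 deg C, then exposed to compound by pintool overnight at 37 deg C. Rise in yellow fluorescence (Ex 488/Em 500-530, Acumen) marks blocked Vif-driven A3G degradation.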
PINK1 expr mod: modulators of PINK1 expression; PINK1 immunofluorescence, high-content cytometry, 24 h; Potency, µM (doses to about 76.6 µM), actives largely listed as activators; hit rate 0.2% among 410,000; active = well fitted activation curve with a large enough effect; inconclusive = small, poorly fitted or top-dose-only effect; cell line not stated here; note: nearly all actives have a fitted effect of over 65% in size
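A stable cell line was treated with compounds at 5 concentrations for 24 hours, with CCCP as control. PINK1 levels and mitochondrial localization were measured by immunofluorescence with mitochondrial, cell and nuclear markers after fixation, read by laser-scanning cytometry.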
Large screens that a line does not name were inactive. Shown are actives, neighbours in structure and some others; about 0.52% of the full set was active somewhere. Unless noted, calls come from the whole dose curve; as a rule, active = well fitted curve in the direction sought with a large enough effect; inconclusive = small, poorly fitted or top-dose-only effect, or another doubt; inactive = no such curve, though single readings can be large; an effect the other way counts as inactive or inconclusive.

COc1ccc(-c2c3c(nc4sc(C(=O)Nc5ccc(Cl)cc5)c(N)c24)CC(C)(C)CC3=O)cc1	none (no result: Vif-A3F inh, Vif-A3G inh)
CC(C)c1ccc(NC(=O)C2CCN(S(=O)(=O)c3ccc(Br)s3)CC2)cc1	none
CCCN(C(=O)CSc1n[nH]c(-c2ccc(OC)cc2)n1)c1c(N)n(Cc2ccccc2)c(=O)[nH]c1=O	Vif-A3F inh 25µM (no result: Epigenetic reg)
Cc1ccc2nc(SCC(=O)NCC3Cc4cccc(-c5nc(C)cnc5C)c4O3)[nH]c2c1 (stereo not given)	none (no result: Epigenetic reg, Vif-A3F inh, Vif-A3G inh)
CCOC(=O)/C(C#N)=N/Nc1ccc(S(=O)(=O)N2CCc3ccccc32)cc1	PINK1 expr mod 16µM
COc1ccccc1NC(=O)c1sc2nc3c(cc2c1N)CN(Cc1ccccc1)CC3	Vif-A3F inh inconclusive
O=C(Nc1ccc(Cl)cc1)C1CCN(S(=O)(=O)c2ccc(Br)s2)CC1	PINK1 expr mod 18µM
COC(=O)c1ccc(CN2CCOc3ccc(C(O)c4cccnc4)cc3C2)cc1 (stereo not given)	none (no result: Epigenetic reg, Vif-A3F inh, Vif-A3G inh)
CCc1ccc(NC(=O)N2CC=C(c3c[nH]c4ccccc34)CC2)cc1	Epigenetic reg inconclusive (no result: Vif-A3F inh, Vif-A3G inh)
Cc1cc(N2CCN(c3ccc(C(F)(F)F)cc3[N+](=O)[O-])CC2)c2ccccc2n1	none (no result: Epigenetic reg)
CC(=O)Nc1ccc(N/C=C/C(=O)c2ccc(Cl)cc2)cc1	Vif-A3F inh inconclusive, PINK1 expr mod 11µM (no result: Epigenetic reg)
CCOC(=O)c1cccc(NC(=O)N2CC=C(c3c[nH]c4ccccc34)CC2)c1	Epigenetic reg inconclusive, Vif-A3F inh 5µM, Vif-A3G inh inconclusive
CCOc1ccc(NC(=O)c2sc3nc4c(c(-c5ccc(OC)cc5)c3c2N)C(=O)CC(C)(C)C4)cc1	Epigenetic reg 11µM (no result: Vif-A3F inh, Vif-A3G inh)
COC(=O)c1ccccc1COn1c(=O)c[n+]([O-])c2ccccc21	Epigenetic reg inconclusive, Vif-A3G inh inconclusive (no result: Vif-A3F inh)
NC(=O)CC(NC(=O)Cc1ccc(Br)cc1)c1ccc(NCc2ccc(F)cc2)c([N+](=O)[O-])c1 (stereo not given)	Epigenetic reg inconclusive, Vif-A3F inh 11µM, Vif-A3G inh inconclusive
COc1ccc2c(n1)Sc1nc3ccccc3nc1N2	Epigenetic reg 6.3µM, Vif-A3F inh inconclusive, Vif-A3G inh inconclusive, PINK1 expr mod inconclusive
Cc1ccccc1Cn1c(=N)n(CC(=O)c2ccc([N+](=O)[O-])cc2)c2ccccc21	Vif-A3F inh 28µM
Cc1cc(C(=O)Nc2cccc(-c3nc(CNC(=O)c4sc(C)nc4C)c(C)o3)c2)c(C)o1	none (no result: Epigenetic reg, Vif-A3F inh, Vif-A3G inh)
COCC(=O)Nc1cc(C(=O)N2CCc3c([nH]c4ccccc34)C2)cc2nc(-c3ccccc3)n(C)c12	none (no result: Epigenetic reg, Vif-A3F inh, Vif-A3G inh)
C#Cc1cccc(C(=O)NCc2nc(-c3ccccc3NC(C)=O)oc2C)c1	none (no result: Epigenetic reg, Vif-A3F inh, Vif-A3G inh)
N#C/C(=C\c1ccc(N2CCOCC2)o1)C(=O)NCCc1ccccc1	Vif-A3F inh 22µM
Cc1ccc(S(=O)c2ccc([N+](=O)[O-])c3nonc23)cc1 (stereo not given)	Vif-A3F inh 22µM, Vif-A3G inh inconclusive (no result: Epigenetic reg)
CCCC(=O)NC(c1ccc(OC)cc1)c1ccc2cccnc2c1O (stereo not given)	Epigenetic reg 3.5µM, Vif-A3F inh 11µM
O=C1COc2ccc(C(=O)CSc3nc4ccccc4c(=O)n3-c3ccc(Cl)c(Cl)c3)cc2N1	Epigenetic reg inconclusive, Vif-A3F inh 10µM, Vif-A3G inh inconclusive
O=C(/C=C/c1ccco1)N1CCc2ccccc21	Vif-A3F inh 11µM, Vif-A3G inh inconclusive
CCC(=O)NC(c1ccccc1OC)c1ccc2cccnc2c1O (stereo not given)	Epigenetic reg 3.5µM
Cc1cnc(C)c(-c2ccc(F)c3c2OC(CNC(=O)/C=C/c2cccs2)C3)n1 (stereo not given)	none (no result: Epigenetic reg, Vif-A3F inh, Vif-A3G inh)
CCOc1ccc(NC(=O)N2CC=C(c3c[nH]c4ccccc34)CC2)cc1	Epigenetic reg inconclusive, Vif-A3F inh 28µM, Vif-A3G inh inconclusive
CC(=O)N1c2ccc(S(=O)(=O)NCC3CCC(C(=O)Nc4ccc(F)cc4)CC3)cc2CC1C (stereo not given)	none
Nc1c(C(=O)Nc2ccccc2)sc2nc3c(cc12)CN(Cc1ccccc1)CC3	Vif-A3F inh inconclusive
Cc1cc(C(=O)N2CCOc3ccc(CN4CCC(Oc5cccnc5)CC4)cc3C2)c(C)o1	none (no result: Epigenetic reg, Vif-A3F inh, Vif-A3G inh)
Cc1ccc(Cn2cnc3c(cnn3C(C)(C)C)c2=O)cc1F	none (no result: Epigenetic reg, Vif-A3F inh, PINK1 expr mod)
COc1ccc(NC(=O)c2sc3nc4c(cc3c2N)CN(Cc2ccccc2)CC4)c(OC)c1	Epigenetic reg 7.1µM, Vif-A3F inh 11µM, Vif-A3G inh inconclusive
COC(=O)c1c(OCc2ccccn2)cc(=O)n2c1CCN(Cc1ccc3c(c1)CCCN3C)CC2	none (no result: Epigenetic reg, Vif-A3F inh, Vif-A3G inh)
CCOc1ccc(NC(=O)c2sc3nc4c(cc3c2N)CN(Cc2ccccc2)CC4)cc1	Epigenetic reg 16µM, Vif-A3F inh inconclusive
